# hcDAF-12 act: H. contortus DAF-12 activation, primary screen; activation, % at 6.8 µM; hit rate 1.4% among 370,000; HEK293 hcDAF-12 lit1-tk-luc reporter, luminescence; 0% DMSO, 100% Δ7-dafachronic acid;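 active = activation above the mean of all tested compounds plus 3 SD, cut at about 5.5% in these data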;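 note: 100% = response to 3 µM Δ7-dafachronic acid high control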
# Wee1 degr inh: human Wee1 degradation inhibition, primary screen | P30291 | HeLa Luc-Wee1K328M stability, luciferase luminescence; 100% = proteasome inhibitor MG132 effect | reporter increase, % at 5 µM | hit rate 1.2% among 220,000;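 active = activation above the mean of all tested compounds plus 3 SD, set per screening run, cut at about 8.8% in these data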;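 note: cells exposed to compound for 20 h before luminescence read; 0% = DMSO alone and 100% = MG132 at 30 µM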
# Target sequence (P30291 whole entry K328M): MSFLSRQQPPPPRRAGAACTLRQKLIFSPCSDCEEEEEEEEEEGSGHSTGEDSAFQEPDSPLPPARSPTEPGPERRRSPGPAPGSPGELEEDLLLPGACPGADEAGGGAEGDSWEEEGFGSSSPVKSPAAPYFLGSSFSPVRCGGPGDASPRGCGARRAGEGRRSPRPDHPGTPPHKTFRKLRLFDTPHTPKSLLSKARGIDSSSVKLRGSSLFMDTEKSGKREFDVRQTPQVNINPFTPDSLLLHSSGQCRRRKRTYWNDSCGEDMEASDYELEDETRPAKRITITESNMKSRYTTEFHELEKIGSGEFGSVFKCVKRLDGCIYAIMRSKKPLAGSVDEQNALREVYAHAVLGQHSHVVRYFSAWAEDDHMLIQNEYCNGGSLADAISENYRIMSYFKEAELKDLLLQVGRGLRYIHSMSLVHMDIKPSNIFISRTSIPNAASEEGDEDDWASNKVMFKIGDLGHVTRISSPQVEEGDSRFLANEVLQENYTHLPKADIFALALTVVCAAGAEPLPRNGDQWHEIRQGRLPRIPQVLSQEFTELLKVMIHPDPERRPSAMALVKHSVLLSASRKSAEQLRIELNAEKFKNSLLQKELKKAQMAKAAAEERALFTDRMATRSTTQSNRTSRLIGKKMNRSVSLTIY
# ssDAF12 agonist: S. stercoralis DAF-12 activation, primary screen; HEK293 ssDAF-12/GRIP1 lit1-tk-luc reporter, luminescence; % of 3 µM dafachronic acid response; activation, % at 6.8 µM; hit rate 1% among 370,000; AID 652126;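 active = activation above the mean over all tested compounds plus 3 SD, cut at about 0.9% in these data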;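 note: 0% = DMSO-only wells and 100% = 3 µM delta7-dafachronic acid wells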
# DAX1 inh-1: inhibits human nuclear receptor DAX1; P51843; HEK293 Gal4-DAX1 luciferase reporter, luminescence; inhibition, % at 6.75 µM; hit rate 0.99% among 340,000; AID 504766;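 active = inhibition above the mean over all tested compounds plus 3 SD, cut at about 4.2% in these data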;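 note: 0% = DAX1-transfected cells with DMSO and 100% = empty-vector control cells with DMSO; inhibition shows as a rise in luminescence from relieved DAX1 repression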
# DAX1 inh-2: inhibitors of DAX1 repression of SF-1 activated StAR promoter; inhibition, % at 6.8 µM; AID 652010; HEK293T StAR-luciferase reporter, SF-1/DAX-1 repression relief; hit rate 1.1% among 370,000;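 active = inhibition above the mean over all tested compounds plus 3 SD, cut at about 3.6% in these data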;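 note: 0% = DAX-1 cells with DMSO and 100% = cells lacking DAX-1 with DMSO; higher inhibition means more luminescence from relief of DAX-1 repression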
# hgDAF-12 ag: agonists of H. glycines DAF-12 nuclear receptor; HEK293 GAL4-hgDAF12 UAS-luciferase reporter, agonist luminescence; normalized to butyrate control; activation, % at 6.8 µM; hit rate 1.8% among 370,000; AID 687014;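 active = activation above a cutoff set at the mean of all screened compounds plus 3 SD, cut at about 10% in these data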;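 note: 0% = DMSO wells and 100% = sodium butyrate wells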
# Active calls of the source: *; x = no result given. Compounds with a hit are over-represented: about 4.6% of the library has one in this group of screens.
SMILES,hcDAF-12 act,Wee1 degr inh,ssDAF12 agonist,DAX1 inh-1,DAX1 inh-2,hgDAF-12 ag
COc1ccccc1-c1cnc(C(O)c2c(C)cc(C)cc2C)[nH]1 (centres undefined),-1.6,x,-1.3,x,-0.9,4.2
CC(NC1CCN(Cc2ccccc2)CC1)c1ccc(F)cc1 (centres undefined),-2.3,x,1.1*,0.0,-0.8,-1.6
Cc1occc1C(=O)n1nnc2ccccc21,5.8*,-0.4,-1.2,x,-0.6,-2.0
CN(/C=C/C(=C\C=[N+](C)c1ccccc1)OCCCS(=O)(=O)[O-])c1ccccc1,5.6*,0.3,0.8,0.3,-0.3,-3.1
CC(=O)c1cccc(NC(=O)c2ccc3c(c2)OCO3)c1,3.0,x,-0.9,1.4,1.7,6.8
COC(=O)c1c(NC(=O)c2ccccc2)sc(C(N)=O)c1C,3.5,-2.5,1.0*,0.0,1.8,-3.6
NC1=NS(=O)(=O)Nc2ccccc21,-1.6,x,-1.5,x,x,1.1
O=C(O)c1cccc2c1-c1ccccc1/C2=N\Nc1ccccc1,4.3,x,-0.5,5.4*,0.7,8.5
CCn1c(=O)c(C(=O)NNS(=O)(=O)c2ccc(Br)cc2)c(O)c2ccccc21,1.4,2.0,-0.1,8.6*,0.6,3.0
COc1cccc(-c2cnc3c(NC(C)=O)cc(-c4cccc(C(=O)NCCN(C)C)c4)cn23)c1,1.7,x,-1.2,x,0.2,1.4
CC(C)CCNC(=O)CSc1nc2c(c(=O)[nH]1)CCC2,-1.2,x,-2.1,x,x,-1.6
O=C(Nc1ccc(F)cc1)N1CCc2ccccc2C1,1.4,-2.3,0.4,0.6,0.8,11.1*
O=C(NC1CCCCC1)c1ccc(-c2cn[nH]c2)c2ccoc12,-0.8,x,-0.7,x,1.4,12.7*
COCCNC(=O)C12CC3CC(C1)CC(c1ccccc1)(C3)C2,-1.6,10.8*,-1.2,-0.2,0.0,0.4
CC1(C)CC(=O)C=C(C#CC2(O)CCCCC2)C1,-0.1,x,-1.0,-2.2,-1.4,-2.8
CC(C)n1nnc(-c2ccc(OCc3ccccc3F)cc2)n1,2.0,x,-0.5,2.1,0.4,8.2
CC(C)C[C@H]1CN(CCCC[C@@H]2CNC(=O)C(=O)N2CCc2ccccc2)C(=O)C(=O)N1CCc1ccccc1,-1.2,x,-1.3,x,0.2,-0.3
CCOc1ccc(CCNC(=O)c2ccc(Cl)c(S(=O)(=O)N3CCOCC3)c2)cc1OCC,1.3,x,-1.1,-1.8,-4.3,-4.2
COC(=O)[C@]12C[C@H](CC(=O)N3CCOCC3)C(=O)N(Cc3ccco3)C1=C[C@H](COCc1ccccc1)O[C@@H]2C,1.8,x,-0.5,x,-0.7,-3.5
COc1ccccc1/C=C(\NC(=O)c1ccc(OC)c(OC)c1)C(=O)Nc1cc([N+](=O)[O-])ccc1C,-1.6,10.4*,-0.9,-1.1,0.1,-1.7
CC1=NN(C(=O)c2ccco2)C(O)(c2ccccc2)C1 (centres undefined),3.3,0.1,1.0*,6.3*,0.6,10.9*
CC(O)/C=C/C1OC(=O)CC1Nc1ccc(C=O)cc1 (centres undefined),-1.5,10.6*,0.0,-0.5,1.3,0.4
C=C(CO)C1Cc2cc(C(C)=O)ccc2O1 (centres undefined),0.0,x,-1.3,4.3*,-1.2,0.2
O=C(COC(=O)c1ccc(F)cc1Cl)NC1CCCCCCC1,0.0,x,-0.7,0.6,-0.6,1.0
CCCCCCCCN1C(=O)N2Cc3cc(OC)ccc3C2CS1(=O)=O (centres undefined),0.8,x,-1.2,x,-1.1,-2.2
SMILES,hcDAF-12 act,Wee1 degr inh,ssDAF12 agonist,DAX1 inh-1,DAX1 inh-2,hgDAF-12 ag
COc1ccc(NC(=O)c2cc3ccccc3oc2=O)c(OC)c1,4.6,x,0.4,2.0,1.4,11.0*
C/C(=N\Nc1ccccn1)c1ccc(OC(F)F)cc1,-0.8,1.8,-1.2,0.3,1.1,4.9
COCc1cc(C)nc(SCc2ccc([N+](=O)[O-])cc2)c1C#N,-1.6,x,-1.3,4.6*,-0.5,-2.8
Cc1nc2ccccc2cc1C(=O)N/N=C/c1cccc([N+](=O)[O-])c1,-1.4,-1.1,-1.2,-1.7,-0.6,-0.6
CCC(C)Sc1ccc([C@@H]2[C@H]3C(=O)N(CC)C(=O)[C@H]3[C@]3(C(=O)OC)CCCCN23)cc1 (some centres undefined),-1.9,x,-1.8,1.4,-0.5,-1.8
Cc1cccnc1NC(=S)NCCc1ccccc1,1.0,1.0,0.8,1.6,1.3,11.5*
CCOc1ccc(NC(=O)CCNS(=O)(=O)c2ccc3c(c2)oc(=O)n3C)cc1,5.9*,x,-0.6,-0.4,-2.0,0.9
CC(C)c1ccccc1NS(C)(=O)=O,x,16.0*,x,x,x,x
O=C(NCCN1C(=O)S/C(=C\c2ccc(Cl)c([N+](=O)[O-])c2)C1=O)C1=COCCO1,-1.0,x,-1.1,1.5,0.2,1.1
Oc1[nH]c2ccccc2c1N=Nc1ccccn1,3.2,x,0.8,1.6,1.9,9.1
Cc1c(Br)c(C(=O)N2CCc3ccccc32)nn1C,0.7,0.3,-1.0,4.4*,1.9,10.2
Cc1nn(C)c(C(=O)N2CCc3ccccc32)c1Br,5.0,-0.8,0.6,0.2,-0.1,-0.3
C[C@@H]1COc2cccc(N3CCC[C@@H]3CO)c2S(=O)(=O)N1,-0.2,x,-1.5,x,1.2,1.7
Cc1ccc(CN2CCNC(=O)C2CC(=O)NCCCn2ncc3ccccc32)o1 (centres undefined),2.1,14.9*,-1.6,0.7,0.1,2.2
c1ccc(-c2nnc(-c3ccccc3)c(-c3c[nH]c4ccccc34)n2)cc1,0.6,4.1,-0.2,1.4,0.4,0.2
CCOC(=O)CC[C@H](NC(=O)Cn1cnc2c(NCc3ccccc3)ncnc21)C(=O)OCC,0.3,x,-1.4,-0.7,-1.4,-0.3
O=C(NCc1ccccc1)c1cc(C2COCCN2S(=O)(=O)c2cccs2)on1 (centres undefined),-0.4,x,-1.6,x,-1.6,-2.6
c1coc(-c2cc3nc(NCc4ccc5c(c4)OCO5)ccn3n2)c1,1.1,x,-0.7,x,-0.1,4.5
COC(=O)Cc1c(OC)ccn(CCc2c[nH]c3ccccc23)c1=O,4.8,-2.1,-0.3,1.2,4.0*,9.9
Cc1c(C(=O)Nc2cnccn2)oc2ccccc12,x,1.2,x,2.7,x,x
O=C(Nc1nnc([C@@H]2C[C@H](O)[C@@H](CO)O2)s1)c1cccc(Cl)c1,0.8,x,-0.8,x,2.2,4.4
O=c1/c(=C\c2ccc(F)cc2)sc2n1CCCN=2,2.2,9.3*,-0.1,2.8,2.0,8.2

# Screens (PubChem BioAssay)
